Data from PubChem BioAssay AID1159580 (chemical genetic matrix, 2015).
Values joined by “and” are separate entries in the source; they are usually repeats but may differ in a detail not shown here. Equal entries are not always repeated. The whole screen tested about 5,500 compounds, of which about 2,000 (36%) were called active. Roughly 18% stayed inconclusive and do not appear here. No stated cut-off is given here; in the data, active means normalized growth mostly below about 0.91 (no sharp cut-off); inconclusive means no clear call, values can overlap the other calls; inactive means mostly above about 0.92. This is one part of the list.

Experiment: chemical genetic growth profiling, strain panel (AID 1159580);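 further: tested at 20 µM; growth read once vehicle control cultures reached saturation at 30 °C; 1 = growth at the plate median or of vehicle wells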
Conditions: S. cerevisiae deletion strains, growth OD

Measured: normalized growth

Cc1cc(/C=C/c2ccc3cc(N(C)C)ccc3[n+]2C)c(C)n1-c1ccccc1
inactive: locus YAL013W, strain DEP1, stronger effect = lower value 0.987 | locus YAL026C, strain drs2, stronger effect = lower value 0.924 | locus YAL030W, strain snc1, stronger effect = lower value 0.954 | locus YBL061C, strain skt5, stronger effect = lower value 0.927 | locus YBR009C, strain hhf1, stronger effect = lower value 0.922 | locus YBR023C, strain chs3, stronger effect = lower value 0.96 | locus YBR171W, strain sec66, stronger effect = lower value 1.04 | locus YBR229C, strain ROT2, stronger effect = lower value 1 | locus YCL029C, strain bik1, stronger effect = lower value 0.998 | locus YCL061C, strain MRC1, stronger effect = lower value 0.93 | locus YCL069W, strain vba3, stronger effect = lower value 0.995 | locus YCR088W, strain abp1, stronger effect = lower value 0.978 | locus YDL005C, strain med2, stronger effect = lower value 1.03 | locus YDL040C, strain nat1, stronger effect = lower value 1 | locus YDL185W, strain tfp1, stronger effect = lower value 1 | locus YDL192W, strain arf1, stronger effect = lower value 0.987 | locus YDR001C, strain nth1, stronger effect = lower value 1.01 | locus YDR069C, strain doa4, stronger effect = lower value 0.989 | locus YDR101C, strain arx1, stronger effect = lower value 0.986 | locus YDR159W, strain sac3, stronger effect = lower value 1.04 | locus YDR297W, strain sur2, stronger effect = lower value 0.961 | locus YDR318W, strain mcm21, stronger effect = lower value 0.946 | locus YDR335W, strain msn5, stronger effect = lower value 0.953 | locus YDR388W, stronger effect = lower value 0.989 | locus YDR392W, strain spt3, stronger effect = lower value 0.782 | locus YDR502C, strain sam2, stronger effect = lower value 0.943 | locus YEL003W, strain gim4, stronger effect = lower value 0.949 | locus YEL061C, strain CIN8 (second series), stronger effect = lower value 1 | locus YER016W, strain bim1, stronger effect = lower value 0.992 | locus YER110C, stronger effect = lower value 1.02 | locus YER111C, strain swi4, stronger effect = lower value 1.05 | locus YER155C, strain BEM2, stronger effect = lower value 1.03 | locus YFR010W, strain ubp6, stronger effect = lower value 0.989 | locus YGL078C, strain dbp3, stronger effect = lower value 1.02 | locus YGL167C, strain pmr1, stronger effect = lower value 1.01 | locus YGL173C, strain kem1, stronger effect = lower value 0.974 | locus YGL227W, strain vid30, stronger effect = lower value 1.04 | locus YGL240W, strain doc1, stronger effect = lower value 0.962 | locus YHR079C, strain IRE1 (second series), stronger effect = lower value 1 | locus YHR079C, strain IRE1, stronger effect = lower value 1.04 | locus YHR094C, strain hxt1, stronger effect = lower value 1.01 | locus YHR142W, strain chs7, stronger effect = lower value 1 | locus YIL066C, strain RNR3, stronger effect = lower value 0.87 | locus YIL125W, strain kgd1, stronger effect = lower value 1.03 | locus YIR030C, strain dcg1, stronger effect = lower value 1 | locus YJL095W, strain BCK1 (second series), stronger effect = lower value 1.01 | locus YJL095W, strain BCK1, stronger effect = lower value 0.876 and 1.02 | locus YJL115W, strain asf1, stronger effect = lower value 1.01 | locus YJL134W, strain LCB3, stronger effect = lower value 1 | locus YJL154C, strain vps35, stronger effect = lower value 1.01 | locus YJL164C, strain tpk1, stronger effect = lower value 0.92 | locus YJL166W, strain qcr8, stronger effect = lower value 0.955 | locus YJL168C, strain set2, stronger effect = lower value 0.984 | locus YJL187C, strain SWE1 (second series), stronger effect = lower value 0.88
0.815 (active) and 1.02 (inactive): locus YHR030C, strain SLT2, stronger effect = lower value
active: locus YAL021C, strain ccr4, stronger effect = lower value 0.507 | locus YBR021W, strain FUR4, stronger effect = lower value 0.668 | locus YBR231C, strain swc5, stronger effect = lower value 0.74 | locus YBR279W, strain paf1, stronger effect = lower value 0.882 | locus YCL011C, strain gbp2, stronger effect = lower value 0.837 | locus YCL016C, strain dcc1, stronger effect = lower value 0.912 | locus YDL035C, strain GPR1, stronger effect = lower value 0.525 | locus YDL074C, strain BRE1, stronger effect = lower value 0.653 | locus YDL101C, strain DUN1, stronger effect = lower value 0.744 | locus YDL134C, strain PPH21, stronger effect = lower value 0.615 | locus YDR137W, strain rgp1, stronger effect = lower value 0.834 | locus YDR162C, strain NBP2, stronger effect = lower value 0.232 | locus YDR195W, strain ref2 1.25 [resistant] | locus YDR334W, strain swr1, stronger effect = lower value 0.843 | locus YEL037C, strain rad23, stronger effect = lower value 0.915 | locus YEL061C, strain CIN8, stronger effect = lower value 0.879 | locus YER015W, strain faa2, stronger effect = lower value 0.736 | locus YER155C, strain BEM2 (second series), stronger effect = lower value 0.727 | locus YER167W, strain BCK2, stronger effect = lower value 0.825 | locus YGL086W, strain mad1, stronger effect = lower value 0.889 | locus YGL248W, strain PDE1, stronger effect = lower value 0.65 | locus YGL253W, strain hxk2, stronger effect = lower value 0.684 | locus YGR078C, strain PAC10, stronger effect = lower value 0.776 | locus YGR135W, strain pre9, stronger effect = lower value 0.808 | locus YGR252W, strain gcn5, stronger effect = lower value 0.606 | locus YHR013C, strain ard1, stronger effect = lower value 0.662 | locus YHR027C, strain rpn1, stronger effect = lower value 0.83 | locus YHR129C, strain ARP1, stronger effect = lower value 0.904 | locus YHR200W, strain rpn10, stronger effect = lower value 0.857 | locus YIL073C, strain SPO22, stronger effect = lower value 0.278 | locus YJL092W, strain hpr5, stronger effect = lower value 0.893 | locus YJL129C, strain trk1, stronger effect = lower value 0.373 | locus YJR043C, strain POL32, stronger effect = lower value 0.651
